The target of assay [1] is CCAAT/enhancer-binding protein beta (Homo sapiens) (UniProt P17676). Nature of the assay: ATG_C_EBP_CIS: Attagene CIS-FACTORIAL HepG2 Assay for human CCAAT/Enhancer Binding Protein (C/EBP) beta (AID 2282927). The settings on record: HepG2 Attagene cis-factorial transcription factor reporter; actives raise or lower the signal. The method, boiled down: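 HepG2 transiently transfected with multiplexed reporter units under cis-regulatory promoters reporting endogenous C/EBPb activity. After 24 h exposure, reporter mRNA assayed by RT-PCR, fluorescent labelling, HpaI digestion and capillary electrophoresis; bidirectional fitting versus DMSO.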
Chain of CCAAT/enhancer-binding protein beta (Homo sapiens) (P17676 whole entry, looked up): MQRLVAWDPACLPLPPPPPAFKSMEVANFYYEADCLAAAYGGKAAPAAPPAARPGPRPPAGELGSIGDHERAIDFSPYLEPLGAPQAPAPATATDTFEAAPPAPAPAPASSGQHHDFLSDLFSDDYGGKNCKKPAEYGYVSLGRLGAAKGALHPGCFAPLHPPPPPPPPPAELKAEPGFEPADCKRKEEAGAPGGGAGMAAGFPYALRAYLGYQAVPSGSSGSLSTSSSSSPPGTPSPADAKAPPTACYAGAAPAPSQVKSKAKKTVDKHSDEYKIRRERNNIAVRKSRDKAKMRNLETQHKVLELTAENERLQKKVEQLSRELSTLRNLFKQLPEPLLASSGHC

The nature of assay [2]: ATG_CMV_CIS: Attagene CIS-FACTORIAL HepG2 Assay for human CMV (Internal Marker) (AID 2282928).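 Note: endpoint acts as a background internal control marker rather than a target.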 As to conditions: HepG2 CMV promoter reporter, transcription factor profiling; actives raise or lower the signal. The method, boiled down:
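Bidirectional fits against DMSO are applied to reporter mRNA, read by RT-PCR with capillary electrophoresis, from HepG2 cells exposed 24 h. The endpoint serves as an internal CMV background marker within the cis-factorial reporter panel.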

Assay [3] is described as follows: ATG_DR4_LXR_CIS: Attagene CIS-FACTORIAL HepG2 Assay for human Liver X Receptor (LXR), DR4 submotif (AID 2282929). As to conditions: HepG2 Attagene DR4 cis-reporter, mRNA transcription; AC50: actives raise or lower the signal unless noted; outcome: actives raise or lower the signal unless noted. The method, boiled down: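 HepG2, transient MRTU transfection, cis-element (DR4) promoter; 24 h compound exposure; total RNA → oligo(dT) RT → PCR → 6-FAM primer extension → HpaI cut → CE. Gain/loss vs DMSO, bidirectional fit.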

For assay [4], the target named is Aryl hydrocarbon receptor (Homo sapiens) (UniProt P35869). In words: ATG_Ahr_CIS: Attagene CIS-FACTORIAL HepG2 Assay for human Aryl Hydrocarbon Receptor (Ahr) (AID 2282930). As to conditions: HepG2 AhR cis-factorial reporter transcription; actives raise or lower the signal. The method, boiled down:
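HepG2 cells transiently transfected with cis-element-driven multiplexed reporter units; endogenous AhR activity read as reporter mRNA 24 h after dosing, via RT-PCR, 6-FAM labelling, HpaI digestion and capillary electrophoresis. Bidirectional fit relative to DMSO.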

Assay [5] can be described thus: ATG_AP_1_CIS: Attagene CIS-FACTORIAL HepG2 Assay for human Activator Protein 1 (AP-1) (AID 2282931). The settings on record: HepG2 Attagene cis-factorial AP-1 reporter mRNA; actives raise or lower the signal. The method, boiled down:
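Transient MRTU transfection of HepG2 → 24 h chemical treatment → RNA isolation, RT-PCR, 6-FAM labelling, HpaI digest → capillary electrophoresis. Fit: bidirectional, DMSO negative control.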

Assay [6] in a line: ATG_AP_2_CIS: Attagene CIS-FACTORIAL HepG2 Assay for human Activator Protein 2 (AP-2) (AID 2282932). As to conditions: HepG2 AP-2 cis-reporter, Attagene transcription factor profiling; AC50: actives raise or lower the signal unless noted; outcome: actives raise or lower the signal unless noted. The method, boiled down:
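Liver-derived HepG2 line, cis-reporter system measuring endogenous factors; 24 h dosing; reporter mRNA detected by fluorescent RT-PCR and capillary electrophoresis.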

For assay [7], the target named is Transcription factor E2F1 (Homo sapiens) (UniProt Q01094). In words: ATG_E2F_CIS: Attagene CIS-FACTORIAL HepG2 Assay for human E2F Transcription Factor 1 (AID 2282935). The settings on record: HepG2 Attagene cis-reporter, E2F reporter RNA transcripts; actives raise or lower the signal. The method, boiled down: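 Liver-derived HepG2 cells expressing transfected promoter-driven reporter units received test chemical for 24 hours. Signal gains or losses were fitted bidirectionally against DMSO.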
Chain of Transcription factor E2F1 (Homo sapiens) (Q01094 whole entry, looked up): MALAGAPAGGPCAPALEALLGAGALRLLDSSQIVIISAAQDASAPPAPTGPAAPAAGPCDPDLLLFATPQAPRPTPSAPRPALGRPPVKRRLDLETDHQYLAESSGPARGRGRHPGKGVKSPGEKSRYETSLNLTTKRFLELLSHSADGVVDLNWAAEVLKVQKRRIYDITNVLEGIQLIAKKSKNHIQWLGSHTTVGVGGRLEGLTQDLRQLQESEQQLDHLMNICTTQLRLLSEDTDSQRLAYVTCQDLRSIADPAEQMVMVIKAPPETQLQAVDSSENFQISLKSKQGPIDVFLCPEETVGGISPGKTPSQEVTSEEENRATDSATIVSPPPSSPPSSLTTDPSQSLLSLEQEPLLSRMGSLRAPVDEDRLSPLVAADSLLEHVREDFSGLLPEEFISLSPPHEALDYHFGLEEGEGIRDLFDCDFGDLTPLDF

Assay [8] in a line: ATG_E_Box_CIS: Attagene CIS-FACTORIAL HepG2 Assay for human Enhancer Box (E-box) (AID 2282936). The settings on record: HepG2 E-box cis-reporter transcription, actives raise or lower the signal. The method, boiled down:
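In this cell-based setup, HepG2 cells bearing transfected promoter-driven reporter units were exposed to chemicals for 24 h; reporter transcripts were amplified, 6-FAM-labelled, cut with HpaI and sized by capillary electrophoresis.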

Assay [9] can be described thus: ATG_BRE_CIS: Attagene CIS-FACTORIAL HepG2 Assay for human Bone Morphogenetic Protein (BMP) Response Element (BRE) (AID 2282933). As to conditions: HepG2 BMP response element reporter, Attagene transcription factor profiling; actives raise or lower the signal. The method, boiled down:
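Gain- or loss-of-signal was derived by bidirectional fitting against DMSO controls. The signal came from reporter mRNA, measured by RT-PCR and capillary electrophoresis, in HepG2 cells transiently carrying multiple reporter units and dosed for 24 h.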

The target of assay [10] is Retinoic acid receptor alpha (Homo sapiens) (UniProt P10276). In words: ATG_DR5_RAR_CIS: Attagene CIS-FACTORIAL HepG2 Assay for human Retinoic Acid Receptor Alpha (RARE), DR5 submotif (AID 2282934). As to conditions: HepG2 Attagene cis-factorial RARE DR5 reporter, mRNA; actives raise or lower the signal. The method, boiled down:
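HepG2 cells transiently transfected with multiplexed reporter units; DR5 cis-element drives reporter through endogenous transcription factors. After 24 h dosing, reporter mRNA quantified by RT-PCR, fluorescent labeling, HpaI digestion and capillary electrophoresis; bidirectional fitting versus DMSO.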

Values joined by “and” are separate entries in the source; they are usually repeats but may differ in a detail not shown here. Equal entries are not always repeated. Some compounds were tested as several samples or in several runs, with calls that do not always agree. Active and inactive are the calls of the source. Rule for the calls: active = hit-call score of the fitted dose curve at least 0.9, where 1 is the maximum; inactive = score below 0.9.

Chain of Retinoic acid receptor alpha (Homo sapiens) (P10276 whole entry, looked up): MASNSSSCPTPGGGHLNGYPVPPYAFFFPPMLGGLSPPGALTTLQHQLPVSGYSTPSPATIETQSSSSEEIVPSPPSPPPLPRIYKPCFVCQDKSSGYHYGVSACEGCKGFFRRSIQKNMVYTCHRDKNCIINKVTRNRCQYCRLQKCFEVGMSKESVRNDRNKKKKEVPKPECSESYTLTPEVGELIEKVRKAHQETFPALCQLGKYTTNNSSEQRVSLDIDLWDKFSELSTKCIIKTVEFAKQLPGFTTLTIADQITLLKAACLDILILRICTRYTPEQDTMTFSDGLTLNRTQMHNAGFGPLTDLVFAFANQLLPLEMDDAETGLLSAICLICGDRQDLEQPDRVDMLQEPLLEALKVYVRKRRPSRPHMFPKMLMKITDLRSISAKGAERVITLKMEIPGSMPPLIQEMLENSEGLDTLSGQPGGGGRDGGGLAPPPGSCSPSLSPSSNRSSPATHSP
Chain of Aryl hydrocarbon receptor (Homo sapiens) (P35869 whole entry, looked up): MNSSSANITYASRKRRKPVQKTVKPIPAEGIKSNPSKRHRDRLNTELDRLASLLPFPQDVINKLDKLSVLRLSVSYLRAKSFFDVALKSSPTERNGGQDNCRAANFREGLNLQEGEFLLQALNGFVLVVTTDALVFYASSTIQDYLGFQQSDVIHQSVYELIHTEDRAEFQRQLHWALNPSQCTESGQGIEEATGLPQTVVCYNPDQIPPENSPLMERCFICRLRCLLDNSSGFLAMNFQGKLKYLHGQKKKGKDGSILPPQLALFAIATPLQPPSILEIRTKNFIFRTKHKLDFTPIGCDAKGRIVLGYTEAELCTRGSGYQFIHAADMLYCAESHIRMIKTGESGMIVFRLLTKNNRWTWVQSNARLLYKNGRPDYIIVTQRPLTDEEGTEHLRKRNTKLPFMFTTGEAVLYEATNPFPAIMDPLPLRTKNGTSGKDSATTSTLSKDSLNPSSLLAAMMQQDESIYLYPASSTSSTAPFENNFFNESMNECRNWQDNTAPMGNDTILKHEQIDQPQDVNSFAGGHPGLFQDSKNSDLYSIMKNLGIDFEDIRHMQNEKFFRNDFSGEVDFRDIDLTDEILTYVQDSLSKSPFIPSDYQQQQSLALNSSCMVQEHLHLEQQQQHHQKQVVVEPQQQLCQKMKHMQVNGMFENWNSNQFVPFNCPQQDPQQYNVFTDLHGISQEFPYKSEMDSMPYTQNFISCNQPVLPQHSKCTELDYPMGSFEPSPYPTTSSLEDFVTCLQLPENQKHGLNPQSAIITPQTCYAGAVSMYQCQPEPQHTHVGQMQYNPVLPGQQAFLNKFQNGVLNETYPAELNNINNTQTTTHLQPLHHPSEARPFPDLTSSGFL

In the case of `CC=O`, the result in assay [1], in assay [2], in assay [3], in assay [4], in assay [5] and in assay [6] was inactive. Further, the molecule was called inactive in assay [7] and in [8].
As usually defined, the AC50 is the midpoint of the concentration-response curve, whichever way the signal moves. Consider `CN(C)CCOC(c1ccccc1)c1ccccc1`, for which the result in assay [1], in assay [2], in assay [5], in assay [6], in assay [9] and in assay [7] was inactive. The AC50 was 150 µM (active) in assay [3], 64 µM (active) in assay [4] and 60.6 µM (active) in assay [8].
As for `CCC1CO1` (stereo not given), the outcome in [1], in [2], in assay [3], in assay [4], in assay [5] and in assay [6] was inactive. Besides, the molecule was classed as inactive in assay [10], in assay [7] and in assay [8].
For `O=C(C=C(O)C(F)(F)F)C(F)(F)F`, the outcome in assay [1], in [2], in [3], in assay [4], in [5] and in [6] was inactive. Besides, the molecule was called inactive in assay [10], in [7] and in assay [8].
As for `CCCCCCCCCCCCCCCC(=O)OC`, the outcome in assay [1], in assay [2], in assay [3], in [4], in [5] and in assay [6] was inactive. The molecule was called inactive in assay [10] and in assay [8].
Consider `COCN(COC)c1nc(N(COC)COC)nc(N(COC)COC)n1`, for which the result in assay [1], in assay [2], in assay [3], in assay [4], in assay [5] and in assay [6] was inactive. Moreover, the outcome in assay [9], in assay [7] and in assay [8] was inactive.
Take `FC(F)(F)C(F)(F)C(F)(F)Br`: the outcome in assay [1], in assay [2], in [3], in assay [4], in assay [5] and in assay [6] was inactive. For the same molecule, the molecule was called inactive in [10], in [7] and in assay [8].
For the molecule `CC(C)(C)C1CCCCC1O` (stereo not given), the outcome in assay [1], in [2], in assay [3], in assay [4], in assay [5] and in [6] was inactive. Further, the outcome in assay [9], in assay [7] and in [8] was inactive.
With `NNC(=O)CCCCC(=O)NN`, the result in assay [1], in assay [2], in [3], in assay [4], in assay [5] and in assay [6] was inactive. Besides, the molecule was classed as inactive in [9] and in assay [8].
Regarding `FC(OC(F)(F)C(F)(F)C(F)(F)F)C(F)(F)F` (stereo not given), the outcome in assay [1], in assay [2], in assay [3], in [4], in assay [5] and in [6] was inactive. The result in assay [9], in [7] and in [8] was inactive.
Turning to `O=CC(F)(F)C(F)(F)C(F)(F)F`, the outcome in [1], in assay [2], in assay [3], in [4], in assay [5] and in assay [6] was inactive. Further, the result in assay [9] and in assay [8] was inactive.
Take `C=CC(=O)OCCN(CC)CC`: the AC50 in assay [1] is 44.2 µM (active); in assay [2] it was 63.2 µM (active); in [3], 26.6 µM (active); in assay [4], 65.6 µM (active); in [5] it was 178 µM (active); in [8], 37 µM (active). In addition, the call in assay [6], in assay [10] and in assay [7] was inactive.
On to `CS(=O)(=O)c1ccc([C@@H](CC2CCCC2)C(=O)Nc2cnccn2)cc1Cl`, for which the outcome in assay [1], in assay [6], in assay [10], in [7] and in assay [8] was inactive. Besides, the AC50 in assay [2] is 136 µM (active); in assay [3], 29.1 µM (active); in assay [4] it was 68.4 µM (active); in assay [9], 127 µM (active).
In the case of `CCCCCCC(C)(C)C(=O)O`, the result in assay [1], in [2], in assay [3], in assay [4], in [6] and in [10] was inactive. In addition, the molecule was called inactive in assay [7] and in [8]. For the same molecule, the AC50 in [5] was 137 µM (active).
On to `CCN(CCC#N)c1ccccc1`, for which the result in [1], in assay [2], in [3], in [4], in assay [5] and in assay [6] was inactive. The molecule was called inactive in [9], in assay [7] and in [8].
As for `Cc1ccc2ccc3ccc(C)cc3c2c1`, the result in [1], in [2], in assay [3], in assay [5], in assay [6] and in assay [9] was inactive. For the same molecule, the result in assay [8] was inactive. In addition, the AC50 in assay [4] was 50.6 µM (active).
For `CCOC(=O)CN[C@@H](C(=O)N1CC[C@H]1C(=O)NCc1ccc(/C(N)=N/O)cc1)C1CCCCC1`, the result in assay [1], in [2], in [3], in assay [4], in assay [5] and in assay [6] was inactive. The call in assay [9] and in [8] was inactive.
Consider `O=C(NCc1ncc(C(F)(F)F)cc1Cl)c1c(Cl)cccc1Cl`, for which the outcome in assay [1], in [2], in assay [4], in [5], in assay [6] and in assay [9] was inactive. The result in [8] was inactive. Moreover, the AC50 in [3] was 81.4 µM (active); in assay [7], 43.1 µM (active).
Turning to `O=c1cc(-c2ccccc2)oc2ccc3ccccc3c12`, the outcome in [1], in assay [2], in [3], in [5], in assay [6] and in assay [9] was inactive. Moreover, the outcome in assay [7] and in assay [8] was inactive.
`c1ccc(CNc2ncnc3c2ncn3C2CCCCO2)cc1` (stereo not given): the result in assay [1], in assay [2], in assay [3], in assay [5], in assay [6] and in assay [9] was inactive. Also, the molecule was classed as inactive in assay [10], in [7] and in assay [8].
`CCCCC=O`: the result in [1], in assay [2], in assay [3], in assay [5], in assay [6] and in assay [9] was inactive. The outcome in assay [8] was inactive.
For `CC1=NN(c2ccccc2)C(=O)C1`, the result in assay [1], in assay [2], in assay [3], in assay [5], in assay [6] and in assay [9] was inactive. Besides, the molecule was classed as inactive in [10] and in assay [8].
As to `Cc1[nH]nc2c1N=C(c1ccccc1Cl)c1cc([N+](=O)[O-])ccc1N2`, the outcome in [1], in assay [9], in assay [10], in [7] and in assay [8] was inactive. Further, the AC50 in [2] is 1.58 µM (active); in assay [3], 2.67 µM (active); in assay [5], 0.125 µM (active); in assay [6] it was 3.12 µM (active).
Consider `O=C(NO)c1ccccc1`, for which the result in assay [1] and in assay [6] was inactive. Moreover, the AC50 in [2] was 37.2 µM (active) [middle of 4 runs]; in [3] it was 26.6 µM (active) [middle of 4 runs]; in assay [5] it was 26.5 µM (active) [middle of 4 runs]; in [6], 63.6 µM (active) and 59.8 µM (active); in assay [8], 27.9 µM (active) [middle of 4 runs].
On to `NS(=O)(=O)O`, for which the result in [1], in assay [2], in assay [3], in assay [5], in assay [6] and in assay [9] was inactive. Moreover, the result in assay [7] and in assay [8] was inactive.
For the molecule `CC(=O)CC(C)C`, the result in [1], in assay [2], in [3], in assay [5], in assay [6] and in assay [9] was inactive. Moreover, the call in assay [10] and in assay [7] was inactive.

The values above are taken from PubChem BioAssay (EPA / NIEHS).
